PubChem BioAssay

Test: basal RPMI8226 viability, no added stimulus, profiling panel, cell-based, calcein-AM fluorescence, 48 h, PK04 Diversity Set (AID 1166);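 note: cells grown under basal conditions without added stimulus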
Details: RPMI8226 myeloma viability, higher = more signal
Note: test concentration not given here.

Point of comparison: `[N-]=[N+]=Nc1ccccc1C[C@]1(C(=O)O)COC(c2ccc(OCCCO)cc2)=N1`, z-score -0.747. Against it:
- CC(=O)NCCCC[C@@H]1NC(=O)[C@@H]2C[C@H](C(=O)NCCCCCN)[C@H](c3cccc(OCCO)c3)N2C1=O — higher, 1.3
- COc1ccc(C#Cc2ccc3c(c2)[C@]2(C(=O)N3)[C@H](c3ccc(OCCO)cc3)N3[C@H](c4ccccc4)[C@H](c4ccccc4)OC(=O)[C@H]3[C@@H]2C(=O)NC[C@H](O)c2ccccc2)cc1 — lower, -1.46
- CC(C)NC(=O)[C@@]1(C)c2ccccc2C(=O)N(Cc2ccc(OC(F)(F)F)cc2)[C@H]1c1ccc(CO)cc1 — higher, -0.676
- CCCC[C@@H](O)C1=C(COC)C[C@H]2C(=O)N(Cc3ccccc3)C(=O)[C@H]2[C@H]1CO — higher, 0.105

Test: basal HepG2 mitochondrial membrane potential changes, profiling panel, cell-based, JC-1 fluorescence, 24 h, 100 nL compound (AID 1167)
Details: higher = more signal

Point of comparison: `CCCCCC1=C2CNC(C)(C(=O)OC)C=C2C(C)C1=O` (stereo unspecified), z-score -1.71. Against it:
- CCOC(=O)C[C@H]1[C@H](OC(=O)Cc2ccc3c(c2)OCO3)[C@@H](NC(=O)c2ccc3ccccc3n2)c2cc(OCCCO)ccc2N1C(=O)c1ccccc1 — higher, 2.52
- COc1ccc([Si](C)(C)[C@@H]2[C@@H](CC(=O)N(CCO)Cc3ccccc3)O[C@]3(C(=O)N(Cc4cccc(N5CCCCC5=O)c4)c4ccccc43)[C@H]2C)cc1 — higher, 0.56
- C=C[C@@H](OC)[C@H](OC(=O)Nc1ccc(OC)cc1)c1ccc(O)c(F)c1 — lower, -2.82
- O=C1NC(=O)C2C1C=CC(C(O)c1ccco1)N2Nc1ccc(Cl)cc1Cl (stereo unspecified) — lower, -1.96
- CCC#CCN(Cc1ccccc1Br)[C@H](/C=C/C1CC1)[C@@H](O)Cc1ccccc1 — higher, -1.28
